DRD3 antagonist: blocks the human D3 dopamine receptor; P35462; D3R cells, DiscoveRx beta-arrestin luminescence, antagonist mode; hits give low values; max response, negative = inhibition, %; hit rate 2.5% among 360,000; in the data active = max response below about -50%; inconclusive = no clear call, values can overlap the other calls; note: % is set by controls: 0 for no effect and ±100 for the full control effect
Target sequence (P35462 whole entry, looked up): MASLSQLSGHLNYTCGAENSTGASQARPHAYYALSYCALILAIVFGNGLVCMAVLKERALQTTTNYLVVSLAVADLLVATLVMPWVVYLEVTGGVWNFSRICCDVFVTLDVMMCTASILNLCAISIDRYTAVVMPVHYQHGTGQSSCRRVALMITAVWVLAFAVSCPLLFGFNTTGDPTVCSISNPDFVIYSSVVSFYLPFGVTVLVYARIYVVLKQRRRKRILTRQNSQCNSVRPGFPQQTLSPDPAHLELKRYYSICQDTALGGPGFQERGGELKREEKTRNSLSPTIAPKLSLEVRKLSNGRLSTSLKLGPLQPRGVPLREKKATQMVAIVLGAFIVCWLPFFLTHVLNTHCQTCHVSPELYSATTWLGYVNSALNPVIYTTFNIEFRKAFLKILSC
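Cells plated overnight at 1500 cells/well, then exposed to library compounds with dopamine controls for 90 minutes at 37 degrees C. DiscoveRx reagent added for 30–60 minutes at room temperature; luminescence read, quantitative HTS format.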
D3 ag: agonists of human D3 dopamine receptor. hit rate 0.58% among 410,000. P35462. D3R DiscoveRx beta-arrestin cells, luminescence, 90 min. max activation, %; in the data active = max activation above about 30%; note: 0% is about no effect
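Agonist mode: compounds and dopamine controls were applied to plated cells for 90 min at 37 degrees C after an overnight attachment at 1500 cells/well. Luminescent read-out followed 30 - 60 minutes at room temperature with DiscoveRx detection reagent.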
KB-V1 MDR tox: kills drug-selected multidrug resistant KB-V1 cells. KB-V1 MDR cells viability, CellTiter-Glo, 72 h. Potency, µM (doses to about 46.1 µM), usual class: cytotoxic. hit rate 3.4% among 400,000. AID 1347076; note: potency is the fitted concentration of half-maximal effect; % is set by controls: 0 for no effect and ±100 for the full control effect; nearly all actives have a fitted effect of over 60% in size
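Cytotoxicity toward P-gp-expressing KB-V1 cells was determined as loss of CellTiter-Glo luminescence after 72 h at 37 degrees C. Compounds were tested in quantitative HTS format across a concentration range, with curves fitted to normalized data.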
KB-3-1 cytotox: KB-3-1 parental cell cytotoxicity; KB-3-1 viability, CellTiter-Glo ATP luminescence, 72 h; Potency, µM (highest dose often 46.1 µM), most hits filed as cytotoxic; hit rate 1.4% among 400,000; AID 1347075; note: potency is the fitted concentration of half-maximal effect; % is set by controls: 0 for no effect and ±100 for the full control effect; nearly all actives have a fitted effect of over 60% in size
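Parental KB-3-1 viability, qHTS format: 72 h compound exposure, 37 °C; CellTiter-Glo; media-only wells and DMSO plates as controls; concentration-effect fits on corrected data.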
MCF10A rereplic: induces DNA re-replication in MCF 10a normal breast cells. MCF 10A DNA re-replication, Hoechst nuclear intensity, 48 h. hit rate 2.9% among 350,000. Potency, µM (top dose mostly 46.1 µM), inactives show top-dose activity, positive = re-replication, usual class: activators; note: potency is the fitted concentration of half-maximal effect; % of control where 0% means no effect; nearly all actives have a fitted effect of over 50% in size
SW480 rereplic: DNA re-replication induction in SW480 cells; SW480 DNA re-replication, Hoechst DNA content imaging, 48 h; Potency, µM (highest dose often 46.1 µM), for inactives: at the highest dose re-replication activation, hits mostly activators; hit rate 1.8% among 340,000; note: potency is the fitted concentration of half-maximal effect; % of control where 0% means no effect; nearly all actives have a fitted effect of over 55% in size
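Image-based DNA-content assay: after two days of treatment, nuclei were labelled with the DNA dye Hoechst and imaged, and hits were compounds raising the count of nuclei showing high fluorescence intensity.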
* hit, by the source's call; ! = a repeat was not active. Only some compounds are listed: those with a hit (about 8.9% of all), similar ones and a draw of the others. Unless noted, calls come from the whole dose curve; as a rule, active = well fitted curve in the direction sought with a large enough effect; inconclusive = small, poorly fitted or top-dose-only effect, or another doubt; inactive = no such curve, though single readings can be large; an effect the other way counts as inactive or inconclusive.

Screening Cn1c(SCc2ccccc2C#N)nc2ccccc2c1=O returned DRD3 antagonist 22, D3 ag 16, KB-V1 MDR tox inactive, KB-3-1 cytotox inactive, MCF10A rereplic inconclusive and SW480 rereplic 24%.
Screening COc1ccccc1C(=O)Nc1ccccc1C(=O)OCc1cc(=O)n2ccsc2n1 returned D3 ag -15, KB-V1 MDR tox inactive and KB-3-1 cytotox inactive.
`COc1ccc(-c2noc(CSc3nnc(-c4ccccc4)n3C)n2)cc1` gave DRD3 antagonist 7, D3 ag 4, KB-V1 MDR tox 15µM*!, KB-3-1 cytotox inactive, MCF10A rereplic 2% and SW480 rereplic -2%.
`Cc1nc(Nc2ccccc2)c2oc3ccc(Cl)cc3c2n1` gave DRD3 antagonist -6, D3 ag 93*, KB-V1 MDR tox inactive, KB-3-1 cytotox inactive, MCF10A rereplic inconclusive and SW480 rereplic 11%.
Cc1cc(O)c(C(C)C)cc1N=Cc1ccc(N(C)C)cc1 was read as DRD3 antagonist inconclusive, D3 ag -19, MCF10A rereplic 21µM* and SW480 rereplic inconclusive.
`COc1ccc(-c2nn3c(=O)cc(CN4CCN(C(=O)c5ccc(C(C)(C)C)cc5)CC4)nc3s2)cc1` gave D3 ag 4, KB-V1 MDR tox inactive and KB-3-1 cytotox inactive.
For CCCn1c(NCc2ccccc2NS(=O)(=O)c2ccc(C)cc2)nc2ccccc21 the results were DRD3 antagonist -1, D3 ag -12, KB-V1 MDR tox 16µM*, KB-3-1 cytotox inconclusive, MCF10A rereplic 10µM* and SW480 rereplic inconclusive.
`CCCCNC(=O)COC(=O)c1c2c(nc3ccccc13)/C(=C\c1cccs1)CC2` gave DRD3 antagonist 72, D3 ag 34*, KB-V1 MDR tox inconclusive, KB-3-1 cytotox inconclusive, MCF10A rereplic inconclusive and SW480 rereplic inconclusive.
Screening CC(=O)OCC(=O)[C@@]1(O)CC[C@H]2[C@@H]3CCC4=CC(=O)CC[C@]4(C)C3=CC[C@@]21C returned D3 ag -3.
Screening Cc1ccc(CN2CC(N3CCN(C)CC3)CS2(=O)=O)cc1 (stereo unspecified) returned DRD3 antagonist -68*, D3 ag -3, KB-V1 MDR tox inactive and KB-3-1 cytotox inactive.
Screening CC(=O)N1CCN(C(=O)c2cc3c(s2)CCCC3)CC1 returned DRD3 antagonist -19, D3 ag 8, KB-V1 MDR tox inactive, KB-3-1 cytotox inactive, MCF10A rereplic -2% and SW480 rereplic -5%.
`NC(=O)N[C@@H](CCC(=O)O)C(=O)O` gave D3 ag -7.
For Cc1cc2c(cc1S(=O)(=O)N(CCN(C)C)Cc1ccco1)OCC(=O)N2 the results were D3 ag -5, KB-V1 MDR tox inactive and KB-3-1 cytotox inactive.
Screening O=S(c1ccc2ccccc2c1)c1cnns1 (stereo unspecified) returned DRD3 antagonist -55*, D3 ag -9, KB-V1 MDR tox inconclusive, KB-3-1 cytotox inactive, MCF10A rereplic 13µM* and SW480 rereplic inconclusive.
O=C(O)CCc1ccc(-c2ccc(Cl)cc2)o1 was read as DRD3 antagonist -8, D3 ag -2, KB-V1 MDR tox inactive, KB-3-1 cytotox inactive, MCF10A rereplic 21µM* and SW480 rereplic inconclusive.
